# A number with no mark means an inactive call.
# System: Scedosporium aurantiacum CBS 136046
# Test: growth inhibition relative to DMSO control (OD600); higher = more antifungal activity, active = 80 or more; extreme values may be limits of the assay
# Settings: 5 µM; 72 h; 37 °C
# 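Note: conidia screened in RPMI 1640 medium under 5% CO2, growth read by spectrophotometer, medium with 0.5% DMSO serving as the untreated reference.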
row,Structure (SMILES),growth inhibition [%]
1,O=C1c2cccc3cccc(c23)C(=O)N1CC1CO1 (stereo not drawn),19.8
2,CCCCN1C[C@H](O)[C@@H](O)[C@H](O)[C@H]1CO,3.51
3,CN(C(=O)C1(c2ccc(Cl)cc2)CCC1)c1ccccc1,13.9
4,CN1CCN(c2ccc3[nH]c(-c4ccc5[nH]c(-c6ccc(O)cc6)nc5c4)nc3c2)CC1,11.7
5,CCC[C@@H]1C[C@@H](C(=O)N[C@@H]([C@H]2O[C@H](SC)[C@H](O)[C@@H](O)[C@H]2O)[C@H](C)Cl)N(C)C1,16.8
6,COc1ccc2cc3[n+](cc2c1OCCN(CCn1cncn1)Cc1ccc(F)cc1F)CCc1cc2c(cc1-3)OCO2,2.66
7,O=c1[nH]c(=O)n(Cc2cccc(Oc3ccccc3)c2)cc1Nc1ccccc1,12.7
8,Cc1onc(-c2ccccc2Cl)c1C(=O)N[C@@H]1C(=O)N2[C@@H]1SC(C)(C)[C@@H]2C(=O)O,0.0225
9,O=C(O)C(Cc1c[nH]c2ccccc12)N1C(=O)c2ccccc2C1=O (stereo not drawn),19.9
10,O[C@@](Cn1cnnn1)(c1ccc(F)cc1F)C(F)(F)c1ccc(-c2ccc(OCC(F)(F)F)cc2)cn1,47.1
11,C[C@@H](NC(=O)c1ccccc1-c1ccccc1)B(O)O,0.688
12,O=S(=O)(Nc1cccc2cccnc12)c1ccccc1,13.6
13,O=C(N[C@H](Cc1cccc2ccccc12)C(=O)NCCc1c[nH]cn1)C1Cc2ccccc2C1,2.31
14,N=C(N)c1ccc(COc2ccc(Cl)cc2)cc1,19.9
15,CC(C)Nc1ncnc2c1cnn2-c1ccc(Cl)cc1,10.7
16,CCc1nc(N)nc(N)c1C#CCc1ccccc1,30.8
17,O=C(CCc1ccc2c(c1)OCO2)NCc1ccc(-c2ccccc2F)cc1,28.3
18,CCOC(=O)Nc1cc(NC(C)CC(C)CN(CC)CC)c2nc(-c3ccccc3)c(-c3ccccc3)nc2n1 (stereo not drawn),36.4
19,COc1ccc(C2CNC(=O)C2)cc1OC1CCCC1 (stereo not drawn),16.6

row,Structure (SMILES),growth inhibition [%]
1,CC1(C)C[C@H]1C(=O)N/C(=C\CCCCSC[C@@H](N)C(=O)O)C(=O)O,4.68
2,CC(C)(C)c1cccc(-c2nc3cc(C(=N)N)ccc3[nH]2)c1O,17.4
3,Cc1c(F)cccc1NC(=O)Nc1ccc(Cl)c(S(=O)(=O)[C@H]2CCCNC2)c1O,4.56
4,O=c1cc(OCc2ccccc2)ccn1Cc1ccccc1,9.92
5,CC(=O)NC[C@H]1CN(c2ccc(N3CCSCC3)c(F)c2)C(=O)O1,29.2
6,CN(C/C=C/C#CC(C)(C)C)Cc1cccc2ccccc12,23.6
7,CC1CCc2c(N3CCC(O)CC3)c(F)cc3c(=O)c(C(=O)O)cn1c23 (stereo not drawn),16.2
8,O=C(NN1C(=O)[C@@H]2[C@@H]3C=C[C@@H]([C@H]4C[C@@H]34)[C@@H]2C1=O)c1ccc(C(F)(F)F)cc1,6.47
9,CCCC(=O)OCCc1ccccc1,0
10,O=C(Nc1ccc(N2CCN(C(=O)c3ccccc3)CC2)cc1)c1ccc2c(c1)OCO2,16.5
11,CCCC1(C2CC2)c2cc(Cl)ccc2NC(=O)N1C (stereo not drawn),18.8
12,CN(C)CCCNC(=O)c1ccc(-c2cc(O)c3ncccc3c2)cc1,11.4
13,Cc1ccc(S(=O)(=O)Nc2cccc3cccnc23)cc1,42.5
14,COc1ccc(SCC(=O)N2c3ccccc3Sc3ccccc32)cc1,19.3
15,Nc1nc(Nc2ccc3nc(-c4ccc(F)cc4)cc(N)c3c2)cc(-c2ccccc2)n1,17.1
16,CC[C@H]1OC(=O)[C@H](C)[C@@H](O[C@H]2C[C@@](C)(OC)[C@@H](O)[C@H](C)O2)[C@H](C)[C@@H](O[C@@H]2O[C@H](C)C[C@H](N(C)C)[C@H]2O)[C@](C)(O)C[C@@H](C)C(=O)[C@H](C)[C@@H](O)[C@]1(C)O,0.273
17,NC(=O)c1ccc(I)c([N+](=O)[O-])c1,13.9
18,CN(C)CCCOc1ccc(-c2ccc3ncc4c(c3c2)n(C2CCOCC2)c(=O)n4C)cn1,3.43
19,O=C(NO)C1(CS(=O)(=O)c2ccc(Oc3ccc(Cl)cc3)cc2)CCOCC1,7.63

# — the supplement of paper PMC9897528
